High-throughput results: PubChem, National Center for Advancing Translational Sciences (NCATS)
HP1b binding inh = inhibitors of HP1-beta chromodomain binding to methylated histone tails; AlphaScreen HP1-beta / biotin-H3K9me3 peptide binding; P83916; AID 540317; 390,000 tested, 0.56% active; Potency, µM (top dose mostly 114 µM), most hits filed as inhibitors; also: nearly all actives have a fitted effect of over 70% in size
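HP1-beta protein (50 nM final) preincubated 30 min at room temperature with biotinylated H3(1-18)K9me3 peptide (50 nM) in PBS pH 7.4, 0.01% Tween-20, then compound added for 30 min. AlphaScreen streptavidin donor/nickel chelate acceptor beads (10 ug/mL final), 30 min dark, luminescence read.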
G9a inh = inhibitors of human histone lysine methyltransferase G9a; G9a H3K9 monomethylation, AlphaScreen, 2 h; Potency, µM (series often up to 102 µM), most hits filed as inhibitors; Q96KQ7; 350,000 tested, 8.8% active; also: nearly all actives have a fitted effect of over 75% in size
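G9a (20 nM) was preincubated 15 min with compound, then reacted 2 h at room temperature with 500 nM biotin-H3K9 peptide and 20 µM SAM. Monomethyl-H3K9 detected by AlphaScreen using anti-H3K9me1 antibody.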
CtBP-E1A blk = CtBP/E1A binding inhibition. AlphaScreen GST-E1A/His-CtBP binding, 1536-well; active compounds read low. activity change, % (test concentration not listed). 340,000 tested, 0.49% active. AID 651724; in the data active = activity change below about -65%; inconclusive = mostly about -30% to -63%
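In 5 uL wells, 23 nL compound meets equimolar GST-E1A and His-CtBP (5X stock 125 nM each) for 2 h, 37 °C. Beads (5X, 50 ug/mL) then 1 h, 37 °C, dark.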
BAZ2B block = BAZ2B (human) inhibition. Potency, µM (doses to about 114 µM), actives largely listed as inhibitors. AID 504333. 360,000 tested, 4.4% active. AlphaScreen BAZ2B-H3K14Ac peptide displacement; also: nearly all actives have a fitted effect of over 60% in size
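Multi-concentration screen (max 110 uM) measuring displacement of acetylated histone H3 peptide from BAZ2B by AlphaScreen, using 50 nM protein, 50 nM peptide and 10 ug/mL streptavidin donor plus Ni-chelate acceptor beads.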
Six1-Eya2 inh = inhibitors of human Six1/Eya2 interaction; AID 651725; activity change, % (test concentration not listed); 360,000 tested, 0.56% active; Q15475+O00167; AlphaScreen GST-Six1/His-Eya2 binding, biochemical; active compounds read low; in the data active = activity change below about -65%; inconclusive = mostly about -30% to -63%
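Homogeneous AlphaScreen proximity assay pairing GST-Six1 with His-tagged Eya2 (added as 5X mix: 250 nM and 500 nM) in 50 mM Tris pH 8.0, 300 mM NaCl, 1 mM TCEP. Glutathione donor and nickel acceptor beads; 1 h, 37 °C, dark.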
JMJD2A Tudor = blocks the human JMJD2A Tudor domain; O75164; AlphaScreen JMJD2A-Tudor / H3K4me3 peptide binding; Potency, µM (series often up to 114 µM), usual class: inhibitors; 390,000 tested, 4.4% active; AID 504339; also: nearly all actives have a fitted effect of over 50% in size
Numbers stand for hits; – = inactive; ? = inconclusive; · = no result shown; [ ] = another dose, or the depositor's remark. In the library only some 10% were active in any assay of this set; here they are far more common. Unless noted, calls follow the shape of the dose curve; as a rule, active = well fitted inhibition curve with a large enough effect; inconclusive = small, poorly fitted or top-dose-only effect; inactive = no such curve, though single readings can be large or run the other way.

SMILES	HP1b binding inh	G9a inh	CtBP-E1A blk	BAZ2B block	Six1-Eya2 inh	JMJD2A Tudor
COCCn1c(SCc2ccc(Cl)cc2)nc2c1c(=O)[nH]c(=O)n2C	–	·	–	·	–	–
O=C(N/N=C/c1ccccn1)c1ccc(NC(=O)c2ccccc2Cl)cc1	–	–	?	–	?	–
Cc1ccc(C2=C/C(=C/c3cccnc3)C(=O)O2)c(C)c1	–	?	·	–	–	–
COc1ccc(-c2nn(-c3ccccc3)cc2C(=O)O)cc1OC	–	–	–	–	–	–
O=C(C1CC(c2ccccc2O)=NO1)N1CCCCC1 (configuration not stated)	–	?	–	?	–	89µM
Oc1ccc(N2CCN(C(c3ccc(Cl)cc3)c3nnnn3Cc3ccc(F)cc3)CC2)cc1 (configuration not stated)	?	·	·	·	·	40µM
O=[N+]([O-])c1cc(Oc2cccnc2)cc([N+](=O)[O-])c1	–	?	–	–	–	–
COc1ccc(C2NC(=O)N(C)C3=C2C(=O)N(c2ccc(F)cc2)C3)cc1 (configuration not stated)	–	–	·	–	·	–
C(=N\Nc1ccc2nncn2n1)/c1ccco1	–	–	?	–	–	–
CCc1ccccc1NC(=O)Cn1ccn(Cc2ccccc2)c(=O)c1=O	–	–	·	–	·	–
CCOC(=O)c1sc(=S)n(-c2ccccc2)c1C	–	?	–	–	–	–
CNc1ccc(C=C2C=Cc3ccccc32)cc1	40µM	·	–	·	?	28µM
C/C(=N\NC(=O)COc1ccccc1-c1ccccc1)c1ccccn1	–	–	–	56.2µM	-65.4	–
Cc1ccc(C(=O)NC(=S)c2c(C)cc3ccccn23)cc1	·	·	–	·	-76	·
Cc1cc2c(s1)c1cnn(Cc3ccc(C)c(F)c3)c(=O)c1n2C	·	·	·	·	·	–
COc1ccc(NC(=O)CC2C(=O)N(c3ccc(OC)cc3)C(=O)N2C(C)C)cc1 (configuration not stated)	–	56.2µM	–	?	–	–
CCn1c(=S)[nH]c2sc3c(c2c1=O)CCCC3	–	·	·	–	–	–
COC(=O)c1[nH]c2ccc(F)cc2c1NC(=O)Nc1ccc(OC)cc1	–	–[2.33 µM]	–	–	–	–
COC(=O)C(C(C)=O)C1=C/C(=N\S(=O)(=O)c2ccc(C)cc2)c2ccccc2C1=O (configuration not stated)	–	45µM	–	–	–	–
C/C=C/Cn1c(SCc2ccc(Cl)cc2)nc2c1c(=O)[nH]c(=O)n2C	–	45µM	–	–	–	–
Cc1noc(C)c1-c1ccc2ncnc(N3CCC(C(=O)O)CC3)c2c1	·	–[0.501 µM]	·	·	·	·
Cc1cc(-c2cc(-c3ccccc3)on2)nc(NCC2CC2)n1	–	–	–	–	–	–
COC(=O)c1c(C)cc(OC(=O)c2c(C)cc(O)c(C=O)c2O)c(C)c1O	·	–[2.33 µM]	·	·	·	·
CCOC(=O)C1=C(C)N=c2s/c(=C\c3ccc(OCC(=O)O)cc3)c(=O)n2C1c1ccc(Cl)cc1 (configuration not stated)	40µM	·	–	7.9µM	–	20µM
c1csc(Cc2nn3c(-c4ccncc4)nnc3s2)c1	–	13µM	–	?	–	?
SMILES	HP1b binding inh	G9a inh	CtBP-E1A blk	BAZ2B block	Six1-Eya2 inh	JMJD2A Tudor
COC(=O)c1ccc(C2c3c(oc4ccc(Cl)cc4c3=O)C(=O)N2CCN2CCOCC2)cc1 (configuration not stated)	–	20µM	–	–	–	–
O=C(O)Cc1cc(F)c(S(=O)(=O)N2CCN(S(=O)(=O)c3ccc4c(c3)OCCO4)CC2)cc1F	·	·	·	·	·	–
COc1ccc(CNC(=O)CCc2c(C)nn(-c3ccc(N4CCCCC4)nn3)c2C)c(OC)c1	–	–	·	–	·	89.1µM
COc1ccc(C(=O)N2CCC3(CC2)CCN(c2ccccc2)CC3)cc1	·	–[12.7 µM]	·	·	·	·
CN(C)C/C(Cl)=C(\Cl)c1ccccc1	–	14µM	–	–	–	–
Cc1sc2nc(C3CC3)nc(N3CCN(C(=O)c4ccc(Cl)cc4)CC3)c2c1C	–	45µM	–	?	–	45µM
CCCC(=O)NCc1ccccc1Cl	–	–	–	–	–	–
Cc1cccc(C(=O)NCC(=O)NC2CCC(C)CC2)c1 (configuration not stated)	–	–	–	–	–	–
Cc1cccc(C)c1Nc1c(-c2ccsc2)nc2ccc(Cl)cn12	–	?	·	–	·	–
CCCCNC(=O)C1C(c2ccc(OC)cc2)=Nc2ccccc2N1C(=O)Cc1cc(OC)cc(OC)c1 (configuration not stated)	·	·	–	·	–	·
S=c1[nH]nc(COc2ccccc2)n1-c1ccc(Cl)cc1	–	·	–	·	–	–
C/C(=N\NC(=O)c1ccc(N/N=C(\C)c2ccc(O)cc2)cc1)c1ccc(O)cc1	–	·	–	?	–	–
CC1CCCCN1C(=S)Nc1ccc(S(=O)(=O)N2CCCCC2)cc1 (configuration not stated)	·	·	–	·	–	·
CN(C)c1cccc2c(C=C(C#N)C#N)ccc(N(C)C)c12	22.4µM	8.91µM	–	20µM	–	15.8µM
Cc1csc(=O)n1CC(=O)OCC(=O)NNC(=O)c1ccccc1	–	–	–	–	–	–
COc1ccc(C2/C=C\CN([S+](=O)([O-])c3ccc4ccccc4c3)C(C)C(=O)N2Cc2ccc(F)cc2)cc1 (configuration not stated)	–	·	·	·	·	–
CCOC(=O)C1=C(C)N(CCCCCC(=O)O)C(=O)NC1c1ccccc1Cl (configuration not stated)	–	56µM	–	?	–	–
C[C@@H]1NC(=O)c2cc([N+](=O)[O-])cc(I)c2OCC[C@@H](C(N)=O)NC(=O)[C@H](CCCCN)NC1=O	–	44.7µM	–	–	–	–
CCc1cccc(C)c1NC(=S)NCc1ccc2[nH]c(C)cc2c1	–	?	–	39.8µM	–	?
COc1cnc(-c2ccccn2)nc1Sc1ccccc1Cl	–	–	?	–	?	?
O=C(COC(=O)c1ccc(Br)o1)NCc1ccco1	–	·	–	·	–	79.4µM
Cc1cccc(-n2ncc3c2CCCC3NC(=O)CCN2CCCCO2)c1C (configuration not stated)	–	–	–	–	–	–
N#CCCN(C(=S)NC(=O)c1cccs1)c1ccccc1F	?	4µM	–	?	–	?
CN1CCN(CCC(=O)N/N=C/c2cc([N+](=O)[O-])ccc2O)CC1	–	?	-76.6	–	-86.8	?
O=[N+]([O-])c1ccccc1NCCOc1ccccc1	–	?	–	22.4µM	?	?
CC(C)(C)NC(=O)C(c1ccncc1)N(Cc1cccs1)C(=O)Cn1nnc(-c2ccc(F)cc2)n1 (configuration not stated)	–	–	–	–	–	–
Cc1cc(/C=N/O)c(C)n1-c1cccc(Cl)c1	?	45µM	–	50µM	–	?
C=CCN1CN(S(=O)(=O)c2cccc(Cl)c2)c2nc3ccccc3nc21	–	79µM	·	–	–	–
